# In PubChem BioAssay (Tox21):
# Records with an inconclusive call do not appear. Unmarked numbers belong to inactive results. The call rests on the fitted dose curve; in most records, active means well fitted inhibition curve with a large enough effect in the signal ratio in the repeat runs (not every such curve was filed as active); inconclusive means weak or mixed curves, or effect the other way; inactive means no such curve, though single readings can be large or run the other way; the % refers to the signal ratio.
# Molecular target: Vitamin D3 receptor (Homo sapiens) (UniProt P11473)
# Sequence (P11473 whole entry, looked up): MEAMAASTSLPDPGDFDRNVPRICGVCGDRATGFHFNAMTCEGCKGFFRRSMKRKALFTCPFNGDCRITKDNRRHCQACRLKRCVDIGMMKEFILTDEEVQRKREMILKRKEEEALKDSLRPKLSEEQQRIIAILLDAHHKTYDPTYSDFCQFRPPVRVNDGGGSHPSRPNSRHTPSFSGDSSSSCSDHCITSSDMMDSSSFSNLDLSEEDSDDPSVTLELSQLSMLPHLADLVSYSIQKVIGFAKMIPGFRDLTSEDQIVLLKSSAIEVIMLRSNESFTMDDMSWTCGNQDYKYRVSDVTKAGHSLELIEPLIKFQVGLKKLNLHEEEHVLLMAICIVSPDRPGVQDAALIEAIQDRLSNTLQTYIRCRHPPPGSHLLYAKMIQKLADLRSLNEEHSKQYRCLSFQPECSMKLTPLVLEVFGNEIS
# Assay: qHTS assay to identify small molecule antagonists of the vitamin D receptor (VDR) signaling pathway (AID 743223)
# Details: VDR-UAS-bla HEK293T, beta-lactamase FRET ratio, 16 h; series mostly up to 61 µM; activity change, negative = inhibition: at the top concentration
# Excerpt: U.S. Tox21 Program National Center for Advancing Translational Sciences [NCATS] NIH Chemical Genomics Center [NCGC] U.S. Environmental Protection Agency [EPA] National Institutes of Environmental Health Sciences [NIEHS] National Toxicology Program [NTP] U.S. Food and Drug Administration [FDA] Tox21 Assay Overview: The vitamin D receptor (VDR), a member of nuclear hormone receptor superfamily, plays a critical role in calcium homeostasis and bone metabolism. It is also involved in cell differentiation and growth, and thrombogenicity.
# Tox21 Assay Protocol Summary: VDR-bla cells were dispensed at 2,000 cells/5 uL of assay medium per well into black wall/clear-bottom 1536-well plates using a Multidrop Combi (Thermo Fisher Scientific, Waltham, MA) dispenser. After the assay plates were incubated at a 37C and 5% CO2 for 4 h, 23 nL of compounds dissolved in DMSO, positive controls or DMSO only was transferred to the assay plate by a Pintool station (Kalypsys, San Diego, CA), followed by addition of 1 uL of 1alpha, 25-Dihydroxy Vitamin D3 (3 nM, final concentration in the wells) using a Bioraptr Flying Reagent Dispenser (FRD) workstation (Beckman Coulter, Indianapolis, IN). The plates were incubated at 37C and 5% CO2 for 16 h, and then 1 uL of LiveBLAzerTM B/G FRET substrate was added using a Bioraptr FRD. The plates were incubated at room temperature for 2 h and fluorescence intensity was measured by an Envision plate reader (PerkinElmer, Shelton, CT).
# On the % scale 0 is the no-effect control and ±100 the full control effect.
row,SMILES,"activity change, negative = inhibition"
1,NC(=O)N(O)[C@@H]1C=C[C@H](Oc2cccc(Oc3ccc(F)cc3)c2)C1,-2.23%
2,CCCCC(CC)COC(=O)COc1ccc(Cl)cc1C (stereo not given),-7.31%
3,CC(C)CCCCCCOC(=O)CCCCC(=O)OCCCCCCC(C)C,9.98%
4,Nc1nccs1,2.77%
5,Cc1cc(C(=C2C=CC(=Nc3ccc(S(=O)(=O)O)cc3S(=O)(=O)O)C=C2)c2ccc(Nc3ccc(S(=O)(=O)O)cc3)cc2)ccc1N,-24%
6,C/C(=N/NC(=O)c1ccncc1)C(=O)O,10.2%
7,C=CC(C)(C)CC(=O)OC,-10.6% [at 78.8 µM]
8,CCCCC/C(=C\c1ccccc1)CO,-17.5% [at 78.8 µM]
9,CC(=N\O)/C(C)=N/O,-16%
10,CCCCCCCC/C=C\CCCCCCCC(=O)OC,0.973%
11,NC(=O)Nc1ccc(Cl)cc1,20%
12,CCCCC(=O)O[C@]1(C(=O)CO)[C@@H](C)C[C@H]2[C@@H]3CCC4=CC(=O)C=C[C@]4(C)[C@@]3(F)[C@@H](O)C[C@@]21C,20.9%
13,CC(C)CCCCCOC(=O)CCCCC(=O)OCCCCCC(C)C,-0.288%
14,C[Si](NC1CCCCC1)(NC1CCCCC1)NC1CCCCC1,-5.09%
15,Nc1ccc(Cl)cc1[N+](=O)[O-],-3.79%
16,O=C(NCCCN1CCOCC1)c1ccc(Cl)cc1,-1.05%
17,CC1(C)C2=CCCC(C)(C)[C@]23CC[C@H]1C3,-1.72%
18,O=C(/C=C/c1ccccc1)OCCCc1ccccc1,9.2%
19,COc1cc2ncnc(Nc3ccc(F)c(Cl)c3)c2cc1OCCCN1CCOCC1,-0.264%
20,OC(CCCN1CCCCC1)(c1ccccc1)c1ccccc1,10%

row,SMILES,"activity change, negative = inhibition"
1,O=C(CCCCCCC(=O)Nc1ccccc1)NO,-15.9%
2,CC(C)(C)C(=O)O,4.99% [at 78.8 µM]
3,CC(C)(C)CC(C)(C)c1ccc(OCCO)cc1,6.01%
4,O=Cc1c(Cl)cccc1Cl,20.9% [at 78.8 µM]
5,O=C(CCCN1CCC(O)(c2ccc(Br)cc2)CC1)c1ccc(F)cc1,-13.8%
6,Cn1c(=O)c2c(ncn2CC(=O)O)n(C)c1=O,5.46%
7,O=C(CS)OCCOC(=O)CS,3.92%
8,NC(=O)N(O)[C@@H]1COc2cc(OCc3ccccc3)ccc21,-11.8%
9,CCC(C)(O)CCC=C(C)C (stereo not given),0%
10,CCCCCCCCCOC(C)=O,-0.637%
11,OC/C(Br)=C(\Br)CO,12.2%
12,Brc1cc(-c2ccc(Br)c(Br)c2Br)cc(Br)c1Br,7.97%
13,CCCCC(CC)CNCC(CC)CCCC (stereo not given),-1.43%
14,CC[C@H](NC(=O)c1cc(F)ccc1NS(=O)(=O)c1cccc2cccnc12)c1ccccc1,0%
15,CCCC(=O)O[C@]1(C(=O)COC(=O)CC)CC[C@H]2[C@@H]3CCC4=CC(=O)CC[C@]4(C)[C@H]3[C@@H](O)C[C@@]21C,-5.82% [at 28.5 µM]
16,NC(=O)Cn1c(=O)cc(CCN2CCN(c3nccc4sccc34)CC2)c2ccc(F)cc21,0.535%
17,CC1(C)O[C@@H]2C[C@H]3[C@@H]4CCC5=CC(=O)C=C[C@]5(C)[C@H]4[C@@H](O)C[C@]3(C)[C@]2(C(=O)CO)O1,29.6%
18,CC1CC(O)CC(C)(C)C1 (stereo not given),-6.04%
19,CC1(C)C(=O)N(Br)C(=O)N1Cl,2.47%
20,CCOC(=O)/C=C/C(=O)O,2.99%
